{"source": "PubChem BioAssay (Tox21)", "note": "Records with an inconclusive call do not appear. Unmarked numbers belong to inactive results. Active and inactive are the calls of the source. The call rests on the fitted dose curve; in most records, active means well fitted activation curve with a large enough effect; inconclusive means small, poorly fitted or top-dose-only effect; inactive means flat fitted curve, though single readings scatter. On the % scale 0 is the no-effect control and ±100 the full control effect."}
{"test": "qHTS assay to identify small molecule phospholipidosis (PLD) inducers (AID 1259344)", "settings": "HepG2 phospholipidosis, LipidTOX Red imaging, 24 h; series mostly up to 38.3 µM; PLD induction: at the top concentration", "description": "National Center for Advancing Translational Sciences [NCATS]\nDrug-induced Phospholipidosis (PLD) caused by cationic amphiphilic drugs is characterized by the appearance of unicentric or multicentric-lamellar bodies when viewed under electron microscope. Electron microscopy is the gold standard method for PLD detection, however, this method is time-consuming and labor intensive, making it unsuitable for evaluating a large set of compounds. A cell-based phospholipidosis assay has been developed using the LipidTox reagent in HepG2 cells and miniaturized into a 1536-well plate format. Drug induced phospholipid accumulation is stained with the LipidTox dyes in red color which then is determined using an automated high content screening system.\nHepG2 cells are dispensed at 900 cells/3 uL/well into Collagen I-coated 1536-well black-wall/clear-bottom assay plates (Greiner Bio-One, Monroe, NC) using the Multidrop Combi 8 channel dispenser (Thermo Fisher, Waltham, MA, USA). The assay plates are incubated at 37 C for 4 hours to allow the cell attachment. 3 uL of 1:500 LipidTOX Red dye is added using the dispenser, and then 23 nL compounds are added via a Wako Pintool station (Wako Automation, San Diego, CA). Amiodarone, a known PLD inducer, was used as a positive control and DMSO was used as a negative control. The assay plates were then incubated at 37 C for 24 hours.\nFor fixations, 4 uL of 8% paraformaldehyde fixative solution containing 10 ug/mL Hoechst 33342 in Dulbecco's phosphate-buffered saline (DPBS) is added using a Kalypsys washer/dispenser (Kalypsys, San Diego, CA, USA). After incubation at room temperature for 30 min, the assay plates are washed once with DPBS using a Kalypsys washer/dispenser. The assay plates are then sealed and stored at 4 C before imaging. The fluorescence intensities (595 nm excitation, 615 nm emission for LipidTOX; 352 nm excitation, 461 nm emission for Hoechst 33342) are measured using an ImageXpress Micro Widefield High Content Screening System (Molecular Devices, Sunnyvale, CA, USA) with a 20x Plan Fluor objective. Images are acquired for one site in each well and analyzed with the MetaXpress software (Molecular Devices) using the Transfluor module. Several algorithmic outputs, such as pit count per well, pit count per cell, pit integrated intensity per well, and pit integrated intensity per cell, are used for quantitative image analysis for PLD."}
{"molecule": "CCCCNc1c(C(=O)OCC)c(C)nc2c1cnn2CC", "PLD induction": "1.97%"}
{"molecule": "Clc1ccc(C(Cn2ccnc2)OCc2c(Cl)cccc2Cl)c(Cl)c1", "note": "(stereo not given)", "PLD induction": "16.8% [at 15.5 µM]"}
{"molecule": "CN1[C@@H]2CC[C@H]1CC(OC(=O)C(CO)c1ccccc1)C2", "note": "(stereo not given in full)", "Potency": "inactive"}
{"molecule": "Cc1cc2c(C(C)C)c(O)c(O)c(C=O)c2c(O)c1-c1c(C)cc2c(C(C)C)c(O)c(O)c(C=O)c2c1O", "PLD induction": "-1.6%"}
{"molecule": "CN(Cc1cc(Br)cc(Br)c1N)C1CCCCC1", "PLD induction": "15.2%"}
{"molecule": "COc1cc(C(=O)NS(=O)(=O)c2ccccc2C)ccc1Cc1cn(C)c2ccc(NC(=O)OC3CCCC3)cc12", "PLD induction": "3.5%"}
{"molecule": "CCN(CC)CCOC(=O)C1(C2CCCCC2)CCCCC1", "PLD induction": "15.8%"}
{"molecule": "CCOC(=O)C1=C(C)NC(C)=C(C(=O)OCC)C1c1ccccc1/C=C/C(=O)OC(C)(C)C", "PLD induction": "15.7%"}
{"molecule": "CCCSS/C(CCO)=C(\\C)N(C=O)Cc1cnc(C)nc1N", "PLD induction": "0.262%"}
{"molecule": "C[n+]1c2cc(N)ccc2cc2ccc(N)cc21", "note": "(tested in a mixture with another compound)", "PLD induction": "-2.57%"}
{"molecule": "CCCCOc1ccc(C(=O)CCN2CCCCC2)cc1", "PLD induction": "4.8% [at 15.5 µM]"}
{"molecule": "C=C(c1ccc(C(=O)O)cc1)c1cc2c(cc1C)C(C)(C)CCC2(C)C", "PLD induction": "1.93%"}
{"molecule": "CCN(CC)CCOc1ccc(C(O)(Cc2ccc(Cl)cc2)c2ccc(C)cc2)cc1", "note": "(stereo not given)", "PLD induction": "8.82%"}
{"molecule": "N[C@@H](CSSC[C@H](N)C(=O)O)C(=O)O", "PLD induction": "-0.953%"}
{"molecule": "Oc1c(Br)cc(Br)c2cccnc12", "PLD induction": "-0.351%"}
{"molecule": "Cc1cn[nH]c1", "PLD induction": "-0.743%"}
{"molecule": "C[C@@]12C(=O)OC(=O)[C@]1(C)C1CCC2O1", "PLD induction": "-2.26% [at 15.5 µM]"}
{"molecule": "CC(=O)Nc1ccc(O)cc1", "PLD induction": "-0.619%"}
{"molecule": "O[C@@H](c1cc(C(F)(F)F)nc2c(C(F)(F)F)cccc12)[C@H]1CCCCN1", "PLD induction": "-0.287%"}
{"molecule": "Clc1ccccc1CN1CCc2sccc2C1", "PLD induction": "2.12%"}
{"molecule": "CC(C)OC(=O)c1cc(C(=O)OC(C)C)cc([N+](=O)[O-])c1", "PLD induction": "2.73% [at 78.4 µM]"}
{"molecule": "COc1ccccc1OCCNCC(O)COc1cccc2[nH]c3ccccc3c12", "note": "(stereo not given)", "PLD induction": "11.7%"}
{"molecule": "NCCCC(O)(P(=O)(O)O)P(=O)(O)O", "PLD induction": "-0.234%"}
{"molecule": "O=C1OC(OC(=O)c2cccnc2Nc2cccc(C(F)(F)F)c2)c2ccccc21", "note": "(stereo not given)", "PLD induction": "0.0917%"}
{"molecule": "O=C(O)CCn1c2c(c3ccccc31)C[C@H](NS(=O)(=O)c1ccc(F)cc1)CC2", "PLD induction": "1.31%"}
{"molecule": "NC1(c2ccc(-c3nc4ccn5c(=O)[nH]nc5c4cc3-c3ccccc3)cc2)CCC1", "PLD induction": "2.31%"}
{"molecule": "O=C(Nc1ccc(Cl)cc1)Nc1ccc(Cl)c(C(F)(F)F)c1", "PLD induction": "-1.96%"}
{"molecule": "Clc1ccc(C(Cn2ccnc2)OCc2ccsc2Cl)c(Cl)c1", "note": "(stereo not given)", "PLD induction": "11.4%"}
{"molecule": "C/C=C/C=N/NC(=O)c1ccncc1", "PLD induction": "-0.648%"}
{"molecule": "CCN(CC)CCNc1ccc(CO)c2sc3ccccc3c(=O)c12", "PLD induction": "8.26%"}
{"molecule": "CCOC(=O)[C@@](C)(N)Cc1ccc(O)c(O)c1", "PLD induction": "0.123% [at 15.5 µM]"}
{"molecule": "CO[C@H]1C=CO[C@@]2(C)Oc3c(C)c(O)c4c(O)c(cc(O)c4c3C2=O)NC(=O)/C(C)=C\\C=C/[C@H](C)[C@H](O)[C@@H](C)[C@@H](O)[C@@H](C)[C@H](OC(C)=O)[C@@H]1C", "PLD induction": "0.089%"}
{"molecule": "CC(C)N=C(N)/N=C(\\N)Nc1ccc(Cl)cc1", "PLD induction": "0.298% [at 15.5 µM]"}
{"molecule": "CC(C(O)c1ccccc1)N(C)CCOC(c1ccccc1)c1ccccc1", "note": "(stereo not given)", "PLD induction": "16.7%"}
{"molecule": "CC(=O)Oc1ccc(C2(c3ccc(OC(C)=O)cc3)Oc3ccccc3NC2=O)cc1", "PLD induction": "-2.7%"}
{"molecule": "CCCN(CCc1cccs1)[C@H]1CCc2c(O)cccc2C1", "PLD induction": "3.17%"}
{"molecule": "O=C1c2c(O)ccc(O)c2C(=O)c2c(NCCNCCO)ccc(NCCNCCO)c21", "PLD induction": "-2.14% [at 15.5 µM]"}
{"molecule": "CCCCCCCC/C=C\\CCCCCCCC(=O)NCc1ccc(O)c(OC)c1", "PLD induction": "4%"}
{"molecule": "CC1=C(/C=C/C(C)=C/C=C/C(C)=C/C(=O)Nc2ccc(O)cc2)C(C)(C)CCC1", "PLD induction": "-1.26%"}
{"molecule": "CNC(=O)c1cc(Oc2ccc(NC(=O)Nc3ccc(Cl)c(C(F)(F)F)c3)cc2)ccn1", "PLD induction": "-1.84%"}
